Test results taken from paper PMC7862700, “An all-to-all approach to the identification of sequence-specific readers for epigenetic DNA modifications on cytosine”.

Key:
Assay in all cases: DAPPL (digital affinity profiling via proximity ligation, sequencing); 10 mM Tris-HCl pH 7.5, 50 mM NaCl, 1 mM DTT, 4% glycerol, room temperature, 30 min; GST-TFs on glutathione beads, 16-mer random dsDNA library, 0.1% formaldehyde crosslink after washing; high values mean tight binding
Conditions in all cases: protein: recombinant; tags: N-terminal GST; dsDNA, one strand shown
FLI1 = target: T1, FLI1 (Homo sapiens, UniProt Q01543 1-452)
T1 sequence: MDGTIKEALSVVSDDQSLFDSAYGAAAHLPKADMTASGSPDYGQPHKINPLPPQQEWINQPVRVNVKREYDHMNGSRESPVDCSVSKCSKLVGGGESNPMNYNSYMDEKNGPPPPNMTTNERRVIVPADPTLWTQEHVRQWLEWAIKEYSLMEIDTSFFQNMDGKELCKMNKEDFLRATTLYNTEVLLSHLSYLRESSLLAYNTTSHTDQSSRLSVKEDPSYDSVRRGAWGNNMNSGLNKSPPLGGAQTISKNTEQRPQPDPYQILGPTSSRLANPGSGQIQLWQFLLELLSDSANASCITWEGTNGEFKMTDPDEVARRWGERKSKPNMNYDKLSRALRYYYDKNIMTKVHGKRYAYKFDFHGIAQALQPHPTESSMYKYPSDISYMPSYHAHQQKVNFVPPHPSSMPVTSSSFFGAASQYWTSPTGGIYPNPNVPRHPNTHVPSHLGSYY
Procedure, shortened: (§1)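 Binding signal is given per hexamer as its read frequency for a factor divided by its frequency in the tag-only sample. GST-fused human transcription factors were expressed in yeast, captured on glutathione beads, barcoded with DNA and pooled with that sample, then incubated with 200 nmole of a 16-mer random double-stranded DNA library in Tris/NaCl/DTT/glycerol buffer for 30 min at room temperature. The pools were then washed, crosslinked, proximity-ligated, amplified by PCR and sequenced on an Illumina NextSeq500.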

ELK1 = target: T2, ELK1 (Homo sapiens, UniProt P19419 1-428)
T2 sequence: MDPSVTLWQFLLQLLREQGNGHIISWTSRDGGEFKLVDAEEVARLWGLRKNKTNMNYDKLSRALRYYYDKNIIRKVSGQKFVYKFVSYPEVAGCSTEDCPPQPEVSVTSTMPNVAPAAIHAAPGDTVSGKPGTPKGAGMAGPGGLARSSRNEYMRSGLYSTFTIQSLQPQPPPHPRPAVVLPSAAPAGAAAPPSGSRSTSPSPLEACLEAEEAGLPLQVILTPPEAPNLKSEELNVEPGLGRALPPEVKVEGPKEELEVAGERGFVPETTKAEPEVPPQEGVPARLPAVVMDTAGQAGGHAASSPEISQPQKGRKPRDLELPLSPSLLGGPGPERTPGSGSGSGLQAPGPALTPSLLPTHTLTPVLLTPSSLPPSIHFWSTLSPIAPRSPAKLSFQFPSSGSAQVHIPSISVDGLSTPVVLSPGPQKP
Procedure, shortened: as §1

GABPA = target: T3, GABPA (Homo sapiens, UniProt Q06546 1-454)
T3 sequence: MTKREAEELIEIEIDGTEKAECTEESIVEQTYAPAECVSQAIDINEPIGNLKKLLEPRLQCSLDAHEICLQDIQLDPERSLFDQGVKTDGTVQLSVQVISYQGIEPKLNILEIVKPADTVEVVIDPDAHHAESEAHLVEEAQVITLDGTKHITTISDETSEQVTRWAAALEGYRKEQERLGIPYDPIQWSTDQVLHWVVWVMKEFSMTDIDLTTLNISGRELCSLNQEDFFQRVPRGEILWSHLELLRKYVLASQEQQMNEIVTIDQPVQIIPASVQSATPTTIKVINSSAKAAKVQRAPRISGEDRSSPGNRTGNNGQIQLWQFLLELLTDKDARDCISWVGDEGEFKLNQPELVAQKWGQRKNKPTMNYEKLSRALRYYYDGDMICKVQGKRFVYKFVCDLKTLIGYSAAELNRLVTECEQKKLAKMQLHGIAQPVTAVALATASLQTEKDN
Procedure, shortened: as §1

ERG = target: T4, ERG (Homo sapiens, UniProt P11308 1-479)
T4 sequence: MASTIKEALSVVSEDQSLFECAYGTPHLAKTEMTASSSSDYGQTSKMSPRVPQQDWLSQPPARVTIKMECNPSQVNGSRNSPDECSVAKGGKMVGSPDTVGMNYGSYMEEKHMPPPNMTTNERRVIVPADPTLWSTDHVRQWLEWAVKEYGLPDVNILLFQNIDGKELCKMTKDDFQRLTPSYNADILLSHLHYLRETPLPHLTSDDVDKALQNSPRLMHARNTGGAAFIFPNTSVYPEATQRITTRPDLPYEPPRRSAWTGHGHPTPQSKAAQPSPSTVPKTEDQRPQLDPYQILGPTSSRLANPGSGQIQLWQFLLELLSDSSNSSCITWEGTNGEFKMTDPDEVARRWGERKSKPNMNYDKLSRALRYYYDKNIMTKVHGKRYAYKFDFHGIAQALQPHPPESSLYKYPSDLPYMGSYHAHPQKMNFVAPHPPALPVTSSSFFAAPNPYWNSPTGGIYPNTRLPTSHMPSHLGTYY
Procedure, shortened: as §1

ELF1 = ELF1 (Homo sapiens, UniProt P32519 1-619)
Sequence of ELF1 (P32519 whole entry): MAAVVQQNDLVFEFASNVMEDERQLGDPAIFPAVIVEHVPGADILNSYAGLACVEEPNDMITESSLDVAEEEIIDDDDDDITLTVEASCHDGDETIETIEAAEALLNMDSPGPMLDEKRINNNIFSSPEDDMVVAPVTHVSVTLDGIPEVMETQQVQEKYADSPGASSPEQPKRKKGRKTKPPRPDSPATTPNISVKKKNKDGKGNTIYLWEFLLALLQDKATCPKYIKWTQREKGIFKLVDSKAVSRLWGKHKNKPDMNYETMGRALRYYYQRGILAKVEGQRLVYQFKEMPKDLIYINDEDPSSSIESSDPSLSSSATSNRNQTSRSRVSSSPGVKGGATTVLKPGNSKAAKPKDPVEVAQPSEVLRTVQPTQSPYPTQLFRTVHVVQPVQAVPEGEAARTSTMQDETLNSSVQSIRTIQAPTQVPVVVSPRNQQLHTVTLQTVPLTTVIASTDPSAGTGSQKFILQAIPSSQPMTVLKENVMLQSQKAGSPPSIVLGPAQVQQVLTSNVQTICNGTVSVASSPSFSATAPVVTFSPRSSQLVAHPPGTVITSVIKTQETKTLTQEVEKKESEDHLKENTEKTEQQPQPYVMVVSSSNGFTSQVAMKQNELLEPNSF
Procedure, shortened: as §1

EHF = target: T5, EHF (Homo sapiens, UniProt Q9NZC4 1-300)
T5 sequence: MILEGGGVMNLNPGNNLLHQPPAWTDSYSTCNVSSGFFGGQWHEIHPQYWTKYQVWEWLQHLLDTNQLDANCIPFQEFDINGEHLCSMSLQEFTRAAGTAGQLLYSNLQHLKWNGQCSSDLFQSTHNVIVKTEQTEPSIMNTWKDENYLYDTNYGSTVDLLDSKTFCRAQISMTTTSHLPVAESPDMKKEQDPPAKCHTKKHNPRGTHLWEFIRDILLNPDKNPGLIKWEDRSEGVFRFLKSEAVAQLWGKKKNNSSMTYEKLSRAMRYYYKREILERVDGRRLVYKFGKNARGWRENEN
Procedure, shortened: as §1

SPI1 = SPI1 (Homo sapiens, UniProt P17947 1-270)
Procedure, shortened: as §1

SPIB = SPIB (Homo sapiens, UniProt Q01892 1-262)
Sequence of SPIB (Q01892 whole entry): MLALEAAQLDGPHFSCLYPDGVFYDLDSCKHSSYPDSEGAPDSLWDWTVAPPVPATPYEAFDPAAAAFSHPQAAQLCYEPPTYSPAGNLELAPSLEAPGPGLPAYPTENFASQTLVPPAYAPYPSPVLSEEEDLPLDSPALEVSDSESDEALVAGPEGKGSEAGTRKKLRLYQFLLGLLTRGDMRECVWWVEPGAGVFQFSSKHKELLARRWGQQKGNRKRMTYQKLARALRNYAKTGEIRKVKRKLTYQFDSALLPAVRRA
Procedure, shortened: as §1

ELK3 = target: T6, ELK3 (Homo sapiens, UniProt P41970 1-407)
T6 sequence: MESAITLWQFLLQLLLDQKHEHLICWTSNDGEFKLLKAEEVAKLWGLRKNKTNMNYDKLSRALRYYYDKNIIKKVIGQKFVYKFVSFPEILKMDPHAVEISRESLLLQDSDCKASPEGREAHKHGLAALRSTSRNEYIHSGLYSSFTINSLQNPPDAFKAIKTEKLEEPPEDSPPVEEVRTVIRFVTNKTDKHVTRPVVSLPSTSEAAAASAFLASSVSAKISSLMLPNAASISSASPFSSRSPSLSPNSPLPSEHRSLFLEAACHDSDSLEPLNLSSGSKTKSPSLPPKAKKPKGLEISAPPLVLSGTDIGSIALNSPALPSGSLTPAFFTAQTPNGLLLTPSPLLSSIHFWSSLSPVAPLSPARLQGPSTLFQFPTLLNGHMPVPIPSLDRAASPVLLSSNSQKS
Procedure, shortened: as §1

FEV = target: T7, FEV (Homo sapiens, UniProt Q99581 1-238)
T7 sequence: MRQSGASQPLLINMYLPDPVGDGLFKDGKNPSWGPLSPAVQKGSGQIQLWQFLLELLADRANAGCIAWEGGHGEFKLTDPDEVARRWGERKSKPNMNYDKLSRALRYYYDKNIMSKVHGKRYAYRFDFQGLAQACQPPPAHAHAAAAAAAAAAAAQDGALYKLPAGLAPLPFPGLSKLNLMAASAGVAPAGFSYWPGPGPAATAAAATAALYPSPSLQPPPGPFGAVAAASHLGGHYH
Procedure, shortened: as §1

ETV5 = ETV5 (Homo sapiens, UniProt P41161 1-510)
Sequence of ETV5 (P41161 whole entry): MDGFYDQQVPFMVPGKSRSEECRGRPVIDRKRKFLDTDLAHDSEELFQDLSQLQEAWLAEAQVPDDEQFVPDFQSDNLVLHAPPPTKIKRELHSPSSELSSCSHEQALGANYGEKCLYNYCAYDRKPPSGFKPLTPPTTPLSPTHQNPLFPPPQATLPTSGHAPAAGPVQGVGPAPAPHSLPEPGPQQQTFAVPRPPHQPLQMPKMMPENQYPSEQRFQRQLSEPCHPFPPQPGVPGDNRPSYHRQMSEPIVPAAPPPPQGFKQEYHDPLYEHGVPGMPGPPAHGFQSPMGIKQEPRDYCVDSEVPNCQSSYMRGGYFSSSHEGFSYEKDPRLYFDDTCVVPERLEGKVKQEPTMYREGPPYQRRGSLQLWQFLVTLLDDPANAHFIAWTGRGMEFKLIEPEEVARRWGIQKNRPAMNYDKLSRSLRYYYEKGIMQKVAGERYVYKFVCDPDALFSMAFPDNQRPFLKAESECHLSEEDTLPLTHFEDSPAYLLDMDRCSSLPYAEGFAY
Procedure, shortened: as §1

SPIC = target: T8, SPIC (Homo sapiens, UniProt Q8N5J4 1-248)
T8 sequence: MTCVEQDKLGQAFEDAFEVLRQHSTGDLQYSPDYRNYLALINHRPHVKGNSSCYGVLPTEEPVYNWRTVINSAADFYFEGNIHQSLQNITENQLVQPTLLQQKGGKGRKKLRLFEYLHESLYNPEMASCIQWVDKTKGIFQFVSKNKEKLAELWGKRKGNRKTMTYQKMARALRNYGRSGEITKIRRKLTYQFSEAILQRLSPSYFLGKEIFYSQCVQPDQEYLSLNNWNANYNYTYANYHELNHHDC
Procedure, shortened: as §1

ELF4 = ELF4 (Homo sapiens, UniProt Q99607 1-663)
Sequence of ELF4 (Q99607 whole entry): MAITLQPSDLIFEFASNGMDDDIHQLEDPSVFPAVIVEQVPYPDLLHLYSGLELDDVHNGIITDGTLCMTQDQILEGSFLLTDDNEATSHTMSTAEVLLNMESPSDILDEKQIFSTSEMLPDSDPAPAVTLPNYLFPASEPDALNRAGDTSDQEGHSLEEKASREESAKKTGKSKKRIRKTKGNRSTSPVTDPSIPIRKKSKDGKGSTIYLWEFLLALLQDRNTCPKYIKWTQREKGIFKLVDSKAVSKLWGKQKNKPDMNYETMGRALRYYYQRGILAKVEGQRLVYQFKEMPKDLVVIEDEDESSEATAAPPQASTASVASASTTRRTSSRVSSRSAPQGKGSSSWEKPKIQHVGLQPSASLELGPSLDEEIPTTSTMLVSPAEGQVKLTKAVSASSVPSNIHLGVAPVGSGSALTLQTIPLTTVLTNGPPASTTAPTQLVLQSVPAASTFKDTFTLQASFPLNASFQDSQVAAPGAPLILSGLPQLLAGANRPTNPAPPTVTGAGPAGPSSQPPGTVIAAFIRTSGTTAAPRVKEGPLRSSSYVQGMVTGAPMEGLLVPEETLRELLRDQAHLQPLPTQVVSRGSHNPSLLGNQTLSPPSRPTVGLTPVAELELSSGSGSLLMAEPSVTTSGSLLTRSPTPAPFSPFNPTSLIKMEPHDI
Procedure, shortened: as §1

ERF = target: T9, ERF (Homo sapiens, UniProt P50548 1-548)
T9 sequence: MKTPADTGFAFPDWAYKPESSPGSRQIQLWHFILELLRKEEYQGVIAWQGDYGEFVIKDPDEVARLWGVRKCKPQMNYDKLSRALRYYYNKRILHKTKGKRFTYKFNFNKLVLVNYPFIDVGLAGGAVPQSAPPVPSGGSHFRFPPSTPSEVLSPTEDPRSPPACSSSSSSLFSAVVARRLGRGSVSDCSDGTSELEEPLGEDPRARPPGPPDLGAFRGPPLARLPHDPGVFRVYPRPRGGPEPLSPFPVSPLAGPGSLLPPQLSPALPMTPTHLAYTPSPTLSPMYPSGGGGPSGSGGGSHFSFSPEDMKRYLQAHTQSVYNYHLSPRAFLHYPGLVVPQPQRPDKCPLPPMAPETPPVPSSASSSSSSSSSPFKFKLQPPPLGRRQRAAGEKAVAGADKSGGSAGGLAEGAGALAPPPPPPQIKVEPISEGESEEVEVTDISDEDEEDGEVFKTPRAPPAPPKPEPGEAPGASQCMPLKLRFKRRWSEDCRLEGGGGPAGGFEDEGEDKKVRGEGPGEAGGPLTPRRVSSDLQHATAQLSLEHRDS
Procedure, shortened: as §1

ETV3L = target: T10, ETV3L (Homo sapiens, UniProt Q6ZN32 1-361)
T10 sequence: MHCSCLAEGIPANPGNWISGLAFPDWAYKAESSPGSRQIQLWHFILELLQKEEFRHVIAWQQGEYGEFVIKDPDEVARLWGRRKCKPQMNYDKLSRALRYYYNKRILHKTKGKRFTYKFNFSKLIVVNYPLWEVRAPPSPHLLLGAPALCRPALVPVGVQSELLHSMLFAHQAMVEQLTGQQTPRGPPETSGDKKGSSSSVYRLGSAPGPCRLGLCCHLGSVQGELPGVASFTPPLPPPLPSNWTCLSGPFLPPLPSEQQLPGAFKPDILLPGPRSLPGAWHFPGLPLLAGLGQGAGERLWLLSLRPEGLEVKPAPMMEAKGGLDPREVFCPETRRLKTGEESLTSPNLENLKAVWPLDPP
Procedure, shortened: as §1

ETS2 = target: T11, ETS2 (Homo sapiens, UniProt P15036 1-469)
T11 sequence: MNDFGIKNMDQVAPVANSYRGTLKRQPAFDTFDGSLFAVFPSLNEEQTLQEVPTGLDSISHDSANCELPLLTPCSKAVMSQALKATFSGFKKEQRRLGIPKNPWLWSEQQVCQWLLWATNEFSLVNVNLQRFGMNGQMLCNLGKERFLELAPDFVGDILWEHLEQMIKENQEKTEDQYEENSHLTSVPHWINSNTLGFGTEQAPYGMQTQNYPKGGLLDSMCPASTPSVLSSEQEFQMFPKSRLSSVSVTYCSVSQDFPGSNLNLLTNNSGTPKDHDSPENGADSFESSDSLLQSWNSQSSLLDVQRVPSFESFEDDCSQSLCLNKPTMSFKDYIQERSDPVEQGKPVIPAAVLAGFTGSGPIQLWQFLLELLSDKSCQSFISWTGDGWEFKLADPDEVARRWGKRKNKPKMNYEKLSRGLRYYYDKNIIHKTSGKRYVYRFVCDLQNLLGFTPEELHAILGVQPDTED
Procedure, shortened: as §1

ELF5 = target: T12, ELF5 (Homo sapiens, UniProt Q9UKW6-2 1-255)
T12 sequence: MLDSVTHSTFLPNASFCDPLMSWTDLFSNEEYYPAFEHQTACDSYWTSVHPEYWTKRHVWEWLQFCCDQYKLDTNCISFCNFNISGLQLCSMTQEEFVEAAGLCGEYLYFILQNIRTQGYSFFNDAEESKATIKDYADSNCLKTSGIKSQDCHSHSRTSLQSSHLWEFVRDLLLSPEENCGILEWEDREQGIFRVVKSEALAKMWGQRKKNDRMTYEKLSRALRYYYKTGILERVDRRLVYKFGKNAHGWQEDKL
Procedure, shortened: as §1

ETV3 = target: T13, ETV3 (Homo sapiens, UniProt P41162-2 1-143)
T13 sequence: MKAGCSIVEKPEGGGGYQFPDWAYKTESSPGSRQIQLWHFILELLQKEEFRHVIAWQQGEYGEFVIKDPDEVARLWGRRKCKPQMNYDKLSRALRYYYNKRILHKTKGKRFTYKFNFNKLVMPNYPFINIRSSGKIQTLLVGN
Procedure, shortened: as §1

ETV6 = ETV6 (Homo sapiens, UniProt P41212 1-452)
Sequence of ETV6 (P41212 whole entry): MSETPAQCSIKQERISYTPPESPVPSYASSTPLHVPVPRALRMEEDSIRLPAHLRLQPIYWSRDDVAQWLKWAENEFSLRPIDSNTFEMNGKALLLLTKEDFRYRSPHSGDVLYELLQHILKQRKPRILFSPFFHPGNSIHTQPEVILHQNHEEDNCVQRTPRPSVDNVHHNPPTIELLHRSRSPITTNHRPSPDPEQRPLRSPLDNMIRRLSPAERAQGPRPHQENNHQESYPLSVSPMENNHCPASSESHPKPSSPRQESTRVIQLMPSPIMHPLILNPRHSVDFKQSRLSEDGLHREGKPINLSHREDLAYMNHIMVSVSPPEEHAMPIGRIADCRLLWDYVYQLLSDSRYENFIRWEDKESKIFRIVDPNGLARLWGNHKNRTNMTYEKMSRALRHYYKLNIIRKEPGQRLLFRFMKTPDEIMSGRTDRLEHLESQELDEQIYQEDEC
Procedure, shortened: as §1

With TGCCAA the binding signal (FLI1) was 1.07 fold enrichment (6-mer frequency, TF over GST control), the binding signal (ELK1) was 1.11 fold enrichment (6-mer frequency, TF over GST control) and the binding signal (GABPA) was 1.06 fold enrichment (6-mer frequency, TF over GST control). For the same sequence, the binding signal (ERG) was 1.06 fold enrichment (6-mer frequency, TF over GST control), the binding signal (ELF1) was 1.18 fold enrichment (6-mer frequency, TF over GST control) and the binding signal (EHF) was 1.09 fold enrichment (6-mer frequency, TF over GST control). For the same sequence, the binding signal (SPI1) was 1.12 fold enrichment (6-mer frequency, TF over GST control), the binding signal (SPIB) was 1.11 fold enrichment (6-mer frequency, TF over GST control) and the binding signal (ELK3) was 1.05 fold enrichment (6-mer frequency, TF over GST control). The binding signal (FEV) was 1.12 fold enrichment (6-mer frequency, TF over GST control), the binding signal (ETV5) was 1.08 fold enrichment (6-mer frequency, TF over GST control) and the binding signal (SPIC) was 1.08 fold enrichment (6-mer frequency, TF over GST control). The binding signal (ELF4) was 1.12 fold enrichment (6-mer frequency, TF over GST control), the binding signal (ERF) was 1.15 fold enrichment (6-mer frequency, TF over GST control) and the binding signal (ETV3L) was 1.21 fold enrichment (6-mer frequency, TF over GST control). For the same sequence, the binding signal (ETS2) was 1.12 fold enrichment (6-mer frequency, TF over GST control), the binding signal (ELF5) was 1.1 fold enrichment (6-mer frequency, TF over GST control) and the binding signal (ETV3) was 1.13 fold enrichment (6-mer frequency, TF over GST control). The binding signal (ETV6) was 1.08 fold enrichment (6-mer frequency, TF over GST control).
